# Data reported in ChEMBL document CHEMBL4513156, “CO-ADD screening of NCPRI (Romania) compounds”.
# Potency and affinity values are given separately.
# Legend:
# Staphylococcus aureus = details: Concentration 32 ug.mL-1; ASSAY_TEST Inhibition of Bacterial Growth; detection method Absorption (OD600); MEDIA CAMHB; plate type 384well; NBS; CORNING #3640; time 18 hr
# Escherichia coli = details: Concentration 32 ug.mL-1; ASSAY_TEST Inhibition of Bacterial Growth; detection method Absorption (OD600); MEDIA CAMHB; plate type 384well; NBS; CORNING #3640; time 18 hr
Compound,Inhibition (Staphylococcus aureus),Inhibition (Escherichia coli)
O=C(NN=CC[C@H]1[C@H](CO)[C@@H](O)C[C@H]1O)c1ccncc1,21.6%,12.24%
O=C(N/N=C/C[C@@H]1[C@@H](CO)[C@H](O)C[C@@H]1O)c1ccncc1,22.27%,13.16%
O=C(N/N=C1/C[C@@H]2[C@@H](C(=O)O)[C@H]1C[C@H]2Cl)c1ccncc1,32.79%,18%
O=C(N/N=C1/C[C@H]2[C@H](CO)[C@@H]1C[C@@H]2Cl)c1ccncc1,26.26%,16.12%
O=C(NN=C[C@H]1[C@H]2CC(O)OC[C@H]2C[C@H]1O)c1ccncc1 (stereo partly drawn),15.22%,4.63%
O=C(N/N=C1/C2C[C@H]3C(C2CO)[C@H]13)c1ccncc1 (stereo partly drawn),21.76%,11.47%
COC(=O)CCCCCC[C@@H]1[C@@H](/C=N/NC(=O)c2ccncc2)[C@H](O)C[C@@H]1O,12.62%,6.85%
COC(=O)C[C@H]1[C@H](/C=N\NC(=O)c2ccncc2)[C@@H](O[Si](C)(C)C(C)(C)C)C[C@@H]1Cl,29.13%,13.69%
O=C(N/N=C1/C[C@@H]2[C@H](COC(c3ccccc3)(c3ccccc3)c3ccccc3)C[C@H](COC(c3ccccc3)(c3ccccc3)c3ccccc3)[C@@H]2C1)c1ccncc1,-0.42%,11.41%
